Drawing on PubChem BioAssay (EPA / NIEHS), this text covers outcome and AC50 for 24 compounds.

Molecules are shown by their SMILES. Records with an inconclusive call do not appear. Calls of active or inactive are those of the source. Rule for the calls, unless noted: active = hit-call score of the fitted dose curve at least 0.9, where 1 is the maximum; inactive = score below 0.9.

The term AC50 denotes the midpoint of the concentration-response curve, whichever way the signal moves.

Experiment [1] in a line: ACEA_ER_80hr: ACEA Biosciences xCELLigence Real-Time Cell Analysis on Estrogen Receptor Agonism for Proliferation (AID 2282667; active = hit-call score of the fitted dose curve at least 0.9, where 1 is the maximum). As to conditions: T47D proliferation, impedance (xCELLigence), 80 h. In short, it runs like this:
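Impedance readout (RT-CES) of T47D proliferation at 80 h post-dose; gain of signal vs DMSO baseline. Compounds: 8 conc, 1:4 serial, top 100 uM final, ≤0.5% DMSO; biological duplicate.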

The nature of experiment [2]: APR_HepG2_CellCycleArrest_24hr: Apredica 24-hour HepG2 Assay for Cell Cycle Arrest (AID 2282905).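 Note: cell cycle arrest scored as ratio of 2N to 4N nuclear DNA content.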 The settings on record: imaging, actives raise or lower the signal. In short, it runs like this: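 Compounds (0.39 to 200 uM, final DMSO 0.5% v/v) are applied to HepG2 cells for 24 hours; cells are then fixed, permeabilized and nuclei labeled with Hoechst 33342. Automated imaging measures DNA content, and activity is fitted in both directions against DMSO.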

The nature of experiment [3]: APR_HepG2_MicrotubuleCSK_24hr: Apredica 24-hour HepG2 Assay for Microtubule CSK Stabilty (AID 2282909). As to conditions: HepG2 microtubule cytoskeleton imaging, actives raise or lower the signal. In short, it runs like this: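 Compounds were applied to HepG2 cells for 24 hours across 0.39–200 uM in duplicate, with final DMSO at 0.5% v/v. Fixed, permeabilized cells were labeled for alpha-tubulin and nuclei, and tubulin fluorescence was quantified by imaging, fitted bidirectionally against DMSO.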

Experiment [4] can be described thus: APR_HepG2_MitoticArrest_24hr: Apredica 24-hour HepG2 Assay for Mitotic Arrest (AID 2282910). As to conditions: high-content imaging, actives raise or lower the signal. In short, it runs like this: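 Treatment lasted 24 hr in the human HepG2 line at 0.39–200 uM, solvent held at 0.5% DMSO. Fixed cells were stained with Hoechst 33342 and anti-phospho-histone H3, imaged at 20x, and analysed by gain- or loss-of-signal fitting against DMSO.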

Experiment [5] in a line: APR_HepG2_MitoMembPot_24hr: Apredica 24-hour HepG2 Assay for Mitochondrial Membrane Potential (AID 2282911). The settings on record: imaging, actives raise or lower the signal. In short, it runs like this: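 HepG2, 24 hr dosing, 10 concentrations 0.39–200 uM, 0.5% DMSO final. Live-cell MitoTracker Red CMXRos 250 nM 30 min, then 3.7% formaldehyde fix. HCS fluorescence imaging, 20x; bidirectional fit vs DMSO baseline.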

Experiment [6] can be described thus: APR_HepG2_MitoMass_24hr: Apredica 24-hour HepG2 Assay for Mitochondrial Mass (AID 2282912). The settings on record: high-content imaging, actives raise or lower the signal. In short, it runs like this: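 After 24 hr of treatment at 0.39 to 200 uM, HepG2 cells take up 250 nM MitoTracker Red CMXRos for 30 min and are then fixed with 3.7% formaldehyde. Per-well images are quantified, and any change in either direction is scored against solvent.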

Experiment [7] in a line: APR_HepG2_CellCycleArrest_72hr: Apredica 72-hour HepG2 Assay for Cell Cycle Arrest (AID 2282914). As to conditions: high-content imaging, actives raise or lower the signal. In short, it runs like this: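 HepG2, 72 hr exposure, 10-point 0.39–200 uM, duplicate, 0.5% DMSO final. Fix 3.7% formaldehyde 30 min RT, Triton X-100 0.5%, Hoechst 33342 2 ug/mL. ArrayScan 20x, six fields/well; DNA content per nucleus; bidirectional fit vs DMSO.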

Experiment [8] in a line: APR_HepG2_p53Act_24hr: Apredica 24-hour HepG2 Assay for p53 Activation (AID 2282913).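 Note: p53 protein immunofluorescence averaged per cell in HepG2 with Hoechst nuclei.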 The settings on record: high-content imaging, actives raise or lower the signal. In short, it runs like this: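 Read-out: Cy5 immunofluorescence for p53 in fixed, permeabilized HepG2, imaged by HCS with Hoechst-defined nuclei. Dosing was 24 hr at 0.39–200 uM in 0.5% DMSO. Curves were fitted bidirectionally relative to DMSO.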

For the compound `CCOP(=S)(Oc1ccc([N+](=O)[O-])cc1)c1ccccc1` (stereo not drawn), the compound was classed as inactive in experiment [1], in experiment [2], in experiment [3], in experiment [4], in experiment [5] and in experiment [6]. In addition, the compound was called inactive in experiment [7].
Regarding `ClC(Cl)(Cl)c1ccccc1`, the outcome in experiment [1], in experiment [2], in experiment [3], in experiment [4], in experiment [5] and in experiment [6] was inactive. Moreover, the outcome in experiment [8] and in experiment [7] was inactive.
For the compound `Cc1ccc(O)cc1C`, the result in experiment [1], in experiment [4], in experiment [5], in experiment [6] and in experiment [8] was inactive.
For `OCC1CO1` (stereo not drawn), the result in experiment [1], in experiment [2], in experiment [3], in experiment [4], in experiment [5] and in experiment [6] was inactive. Besides, the compound was called inactive in experiment [8] and in experiment [7].
`O=[N+]([O-])c1ccccc1`: the compound was classed as inactive in experiment [1], in experiment [2], in experiment [3], in experiment [4], in experiment [5] and in experiment [6]. Further, the outcome in experiment [8] and in experiment [7] was inactive.
As for `CCCCc1ccccc1`, the compound was classed as inactive in experiment [1], in experiment [2], in experiment [3], in experiment [4], in experiment [5] and in experiment [6]. Moreover, in experiment [7], the compound was called inactive.
Turning to `CN(C)C(=O)Cl`, the AC50 in experiment [1] was 38.7 µM (active). The result in experiment [2], in experiment [3], in experiment [4], in experiment [5], in experiment [6] and in experiment [7] was inactive.
With `Nc1cc2c3c(c1)C(c1ccccc1)=N[C@@H](NC(=O)c1cccnc1)C(=O)N3CC2`, the result in experiment [1], in experiment [2], in experiment [3], in experiment [4], in experiment [5] and in experiment [6] was inactive. Besides, the call in experiment [7] was inactive.
On to `Cc1ccc([N+](=O)[O-])cc1C`, for which the outcome in experiment [1], in experiment [2], in experiment [3], in experiment [4], in experiment [5] and in experiment [6] was inactive. For the same compound, the outcome in experiment [7] was inactive.
`CCNc1nc(Cl)nc(NC(C)(C)C)n1`: the AC50 in experiment [1] is 28 µM (active). The call in experiment [2], in experiment [3], in experiment [4], in experiment [5], in experiment [6] and in experiment [7] was inactive.
Turning to `[N-]=[N+]=[N-]`, the call in experiment [1], in experiment [2], in experiment [3], in experiment [4], in experiment [5] and in experiment [6] was inactive. In addition, the result in experiment [8] and in experiment [7] was inactive.
`COCCOCCO`: the result in experiment [1], in experiment [2], in experiment [3], in experiment [4], in experiment [5] and in experiment [6] was inactive. Also, the result in experiment [7] was inactive.
Consider `Cc1ccc(N)cc1N`, for which the compound was classed as inactive in experiment [1], in experiment [2], in experiment [3], in experiment [4], in experiment [5] and in experiment [6]. Also, the compound was called inactive in experiment [8] and in experiment [7].
With `Nc1ccc2ccccc2c1`, the compound was called inactive in experiment [1], in experiment [2], in experiment [3], in experiment [4], in experiment [6] and in experiment [8]. Further, the AC50 in experiment [5] was 52.5 µM (active); in experiment [7], 88.9 µM (active).
As for `CCCCCCCc1ccc(O)cc1`, the AC50 in experiment [1] was 0.402 µM (active). Besides, the compound was classed as inactive in experiment [2], in experiment [3], in experiment [4], in experiment [5], in experiment [6] and in experiment [7].
For `Nc1ccc(Cl)cc1`, the compound was classed as inactive in experiment [1], in experiment [2], in experiment [3], in experiment [4], in experiment [5] and in experiment [6]. Besides, the compound was classed as inactive in experiment [8] and in experiment [7].
On to `O=P1(N(CCCl)CCCl)NCCCO1` (stereo not drawn), for which the AC50 in experiment [1] is 3.97 µM (active). Further, the result in experiment [2], in experiment [3], in experiment [4], in experiment [5], in experiment [6] and in experiment [8] was inactive. For the same compound, the outcome in experiment [7] was inactive.
For `CC(C)(C)c1ccc(O)cc1`, in experiment [1], the AC50 was 10.5 µM (active). Further, the compound was classed as inactive in experiment [4], in experiment [5], in experiment [6] and in experiment [8].
As to `O=C(O)C1C(C(=O)O)C2(Cl)C(Cl)=C(Cl)C1(Cl)C2(Cl)Cl` (stereo not drawn), the compound was classed as inactive in experiment [1], in experiment [2], in experiment [3], in experiment [4], in experiment [5] and in experiment [6]. The compound was called inactive in experiment [8] and in experiment [7].
On to `CCC1(c2ccccc2)C(=O)N=C(O)NC1=O` (stereo not drawn), for which the compound was called inactive in experiment [1], in experiment [2], in experiment [3], in experiment [4], in experiment [5] and in experiment [6]. Moreover, the compound was called inactive in experiment [8] and in experiment [7].
For `c1ccc(OP(Oc2ccccc2)Oc2ccccc2)cc1`, the compound was classed as inactive in experiment [1], in experiment [2], in experiment [3], in experiment [4], in experiment [5] and in experiment [6]. Besides, the outcome in experiment [8] and in experiment [7] was inactive.
With `CC(Cc1ccc(OCC(=O)O)cc1)NCC(O)c1csc(C(F)(F)F)n1` (stereo not drawn), the compound was called inactive in experiment [1], in experiment [2], in experiment [3], in experiment [4], in experiment [5] and in experiment [6]. For the same compound, the result in experiment [8] and in experiment [7] was inactive.
With `CCCN(CCC)c1c([N+](=O)[O-])cc(C(C)C)cc1[N+](=O)[O-]`, the compound was classed as inactive in experiment [1], in experiment [3] and in experiment [4]. Further, the AC50 was 49 µM (active) in experiment [2]; 55.2 µM (active) in experiment [5]; 42.9 µM (active) in experiment [6]; 52.9 µM (active) in experiment [8]; 35.4 µM (active) in experiment [7].
Regarding `c1nc[nH]n1`, the outcome in experiment [1], in experiment [2], in experiment [3], in experiment [4], in experiment [5] and in experiment [6] was inactive. Further, the call in experiment [8] and in experiment [7] was inactive.
